Measured values published in the supplement of paper PMC10849652.
The full data set covers some 8,800 targets. This sample favours those with a hit. About 0.5% of all pairs of compound and target were hits.

Tests used:
Test in all cases: log2 fold change, soluble protein after heating vs DMSO (PISA); higher = thermal stabilisation; K562 lysate, 10 uM; active = over 0.2 and 3.5 SD of the protein, either way, in both replicates (recomputed)
lapatinib = compound: CS(=O)(=O)CCNCc1ccc(-c2ccc3ncnc(Nc4ccc(OCc5cccc(F)c5)c(Cl)c4)c3c2)o1 [lapatinib]
In short: (§1)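 K562 pellets were dounce-homogenised in PBS pH 7.4 containing 1 mM MgCl2, and the crude extract, at 1 mg/mL protein, was exposed to 10 μM compound for 30 min. Aliquots were heated for 3 min across 48°C-58°C, pooled, brought to 0.5% NP-40 at 4°C and spun at 21,000xg for 90 min, with the supernatant taken as soluble protein. TMTpro 16plex LC-MS/MS with equalised channel sums quantified that protein. Values are log-two fold changes in thermal stability relative to solvent controls, taken from duplicates.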

pictilisib = compound: CS(=O)(=O)N1CCN(Cc2cc3nc(-c4cccc5[nH]ncc45)nc(N4CCOCC4)c3s2)CC1 [pictilisib]
In short: as §1

crizotinib = compound: C[C@@H](Oc1cc(-c2cnn(C3CCNCC3)c2)cnc1N)c1c(Cl)ccc(F)c1Cl [crizotinib]
In short: as §1

[1] = compound: C[C@H](C1=CC=C(C=C1)C(=O)NC2=C3C=CNC3=NC=C2)N
In short: as §1

duvelisib = compound: C[C@H](Nc1ncnc2nc[nH]c12)c1cc2cccc(Cl)c2c(=O)n1-c1ccccc1 [duvelisib]
In short: as §1

gandotinib = compound: Cc1cc(Nc2cc(CN3CCOCC3)c3nc(C)c(Cc4ccc(Cl)cc4F)n3n2)n[nH]1 [gandotinib]
In short: as §1

tozasertib = compound: Cc1cc(Nc2cc(N3CCN(C)CC3)nc(Sc3ccc(NC(=O)C4CC4)cc3)n2)n[nH]1 [tozasertib]
In short: as §1

doramapimod = compound: Cc1ccc(-n2nc(C(C)(C)C)cc2NC(=O)Nc2ccc(OCCN3CCOCC3)c3ccccc23)cc1 [doramapimod]
In short: as §1

bafetinib = compound: Cc1ccc(NC(=O)c2ccc(CN3CC[C@H](N(C)C)C3)c(C(F)(F)F)c2)cc1Nc1nccc(-c2cncnc2)n1 [bafetinib]
In short: as §1

[2] = compound: Cc1cccc(CC(=O)N2CCc3c2ccc(-c2cn(C)c4ncnc(N)c24)c3F)n1
In short: as §1

nilotinib = compound: Cc1cn(-c2cc(NC(=O)c3ccc(C)c(Nc4nccc(-c5cccnc5)n4)c3)cc(C(F)(F)F)c2)cn1 [nilotinib]
In short: as §1

[3] = compound: Cc1nc(Nc2n[nH]c3c2CN(C(=O)N[C@H](CN(C)C)c2ccccc2)C3(C)C)c2sccc2n1
In short: as §1

dasatinib = compound: Cc1nc(Nc2ncc(C(=O)Nc3c(C)cccc3Cl)s2)cc(N2CCN(CCO)CC2)n1 [dasatinib]
In short: as §1

[4] = compound: Cc1ncc(-c2ccnc(Nc3ccc(S(C)(=O)=O)cc3)n2)n1C(C)C
In short: as §1

[5] = compound: Cn1cc(-c2ccc3c(c2)CCN3C(=O)Cc2cccc(C(F)(F)F)c2)c2c(N)ncnc21
In short: as §1

quisinostat = compound: Cn1cc(CNCC2CCN(c3ncc(C(=O)NO)cn3)CC2)c2ccccc21 [quisinostat]
In short: as §1

tipifarnib = compound: Cn1cncc1[C@@](N)(c1ccc(Cl)cc1)c1ccc2c(c1)c(-c1cccc(Cl)c1)cc(=O)n2C [tipifarnib]
In short: as §1

[6] = compound: NC(=O)Nc1cc(-c2cccc(F)c2)sc1C(=O)N[C@H]1CCCNC1
In short: as §1

[7] = compound: NC(=O)c1cnc(N[C@@H]2CCCC[C@@H]2N)nc1Nc1cccc(-n2nccn2)c1
In short: as §1

[8] = compound: NC1(c2ccc(-c3nc4ccn5c(=O)[nH]nc5c4cc3-c3ccccc3)cc2)CCC1
In short: as §1

Measured: log2 fold change

CKAP5 (UniProt Q14008)
inactive: lapatinib 0.001 | pictilisib 0.013 | crizotinib -0.017 | [1] 0.004 | duvelisib 0.001 | gandotinib -0.053 | tozasertib 0.01 | doramapimod 0.011 | bafetinib 0.005 | [2] 0.015 | nilotinib 0 | [3] 0.002 | dasatinib -0.024 | [4] -0.005 | [5] 0.026 | quisinostat -0.03 | tipifarnib -0.028 | [6] 0.021 | [7] 0.01 | [8] 0.006

CYP4V2 (UniProt Q6ZWL3)
active: pictilisib -0.441
inactive: lapatinib 0.049 | crizotinib 0.12 | duvelisib 0.031 | doramapimod 0.027 | bafetinib 0.177 | dasatinib -0.041 | [5] 0.049 | quisinostat 0.103 | [6] -0.026 | [7] -0.101 | [8] -0.033

CLCN3 (UniProt P51790)
inactive: lapatinib 0.004 | crizotinib 0.014 | [1] -0.09 | duvelisib -0.017 | gandotinib -0.106 | tozasertib -0.008 | doramapimod 0.033 | bafetinib -0.004 | [2] 0.13 | nilotinib 0.15 | [3] -0.043 | dasatinib -0.033 | [4] 0.117 | [5] 0.046 | quisinostat 0.056 | tipifarnib -0.097 | [6] -0.064 | [7] -0.002 | [8] 0.071

CLIP1 isoform 2 (UniProt P30622)
inactive: lapatinib 0.066 | crizotinib 0.018 | [1] -0.103 | duvelisib -0.053 | gandotinib 0.135 | tozasertib 0.047 | doramapimod 0 | bafetinib 0.031 | [2] 0 | nilotinib 0.055 | [3] -0.04 | dasatinib 0.049 | [4] -0.073 | [5] -0.01 | quisinostat -0.049 | tipifarnib 0.015 | [6] -0.015 | [7] 0.029 | [8] -0.059

CLUH, A0A494C0R8
inactive: lapatinib -0.052 | crizotinib -0.019 | duvelisib 0.154 | gandotinib -0.108 | tozasertib -0.025 | doramapimod -0.026 | bafetinib -0.091 | [2] -0.14 | nilotinib 0.026 | [3] 0.146 | dasatinib 0.028 | [4] -0.022 | [5] 0.015 | quisinostat -0.165 | tipifarnib -0.033 | [6] 0.022 | [7] -0.045 | [8] 0.046
active: [1] 0.557

CLIC2 (UniProt O15247)
Chain of UniProt O15247 (O15247 whole entry, looked up): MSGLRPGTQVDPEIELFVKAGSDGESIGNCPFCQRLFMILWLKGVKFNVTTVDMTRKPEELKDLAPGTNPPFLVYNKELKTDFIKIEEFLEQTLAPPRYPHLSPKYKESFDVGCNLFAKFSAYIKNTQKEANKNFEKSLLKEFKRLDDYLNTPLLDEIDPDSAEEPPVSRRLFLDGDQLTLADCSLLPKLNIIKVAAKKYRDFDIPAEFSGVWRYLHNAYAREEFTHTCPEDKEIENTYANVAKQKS
inactive: lapatinib -0.057 | crizotinib -0.002 | [1] -0.037 | duvelisib -0.039 | gandotinib -0.015 | tozasertib -0.016 | doramapimod -0.022 | bafetinib -0.009 | [2] 0.005 | nilotinib 0.029 | [3] -0.032 | dasatinib -0.017 | [4] 0.004 | [5] -0.022 | quisinostat -0.019 | tipifarnib -0.024 | [6] 0.023 | [7] 0.004 | [8] -0.005

COQ9 (UniProt O75208)
Chain of UniProt O75208 (O75208 whole entry, looked up): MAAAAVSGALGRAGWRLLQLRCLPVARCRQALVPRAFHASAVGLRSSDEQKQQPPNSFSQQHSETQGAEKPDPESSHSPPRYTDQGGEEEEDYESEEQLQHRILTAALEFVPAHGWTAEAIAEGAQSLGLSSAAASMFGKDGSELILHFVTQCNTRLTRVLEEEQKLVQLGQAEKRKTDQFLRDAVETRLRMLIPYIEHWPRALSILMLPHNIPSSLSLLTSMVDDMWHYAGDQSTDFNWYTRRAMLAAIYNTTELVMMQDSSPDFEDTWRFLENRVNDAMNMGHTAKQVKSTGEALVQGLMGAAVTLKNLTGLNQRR
inactive: lapatinib -0.033 | pictilisib -0.021 | crizotinib 0.014 | [1] 0.055 | duvelisib -0.052 | gandotinib -0.12 | tozasertib 0.02 | doramapimod -0.055 | bafetinib 0.032 | [2] 0.019 | nilotinib 0.021 | [3] 0.03 | dasatinib -0.021 | [4] 0 | [5] -0.007 | quisinostat 0.036 | tipifarnib -0.016 | [6] 0 | [7] 0.002 | [8] -0.018

DNAH5 (UniProt Q8TE73)
active: [1] -0.422
inactive: lapatinib 0.043 | pictilisib -0.005 | duvelisib -0.051 | gandotinib 0.181 | bafetinib -0.047 | [2] 0.175 | nilotinib -0.029 | [3] -0.036 | dasatinib -0.072 | [4] -0.013 | [5] -0.156 | tipifarnib -0.128 | [7] -0.073 | [8] -0.049

DPY19L3 (UniProt Q6ZPD9)
Chain of UniProt Q6ZPD9 (Q6ZPD9 whole entry, looked up): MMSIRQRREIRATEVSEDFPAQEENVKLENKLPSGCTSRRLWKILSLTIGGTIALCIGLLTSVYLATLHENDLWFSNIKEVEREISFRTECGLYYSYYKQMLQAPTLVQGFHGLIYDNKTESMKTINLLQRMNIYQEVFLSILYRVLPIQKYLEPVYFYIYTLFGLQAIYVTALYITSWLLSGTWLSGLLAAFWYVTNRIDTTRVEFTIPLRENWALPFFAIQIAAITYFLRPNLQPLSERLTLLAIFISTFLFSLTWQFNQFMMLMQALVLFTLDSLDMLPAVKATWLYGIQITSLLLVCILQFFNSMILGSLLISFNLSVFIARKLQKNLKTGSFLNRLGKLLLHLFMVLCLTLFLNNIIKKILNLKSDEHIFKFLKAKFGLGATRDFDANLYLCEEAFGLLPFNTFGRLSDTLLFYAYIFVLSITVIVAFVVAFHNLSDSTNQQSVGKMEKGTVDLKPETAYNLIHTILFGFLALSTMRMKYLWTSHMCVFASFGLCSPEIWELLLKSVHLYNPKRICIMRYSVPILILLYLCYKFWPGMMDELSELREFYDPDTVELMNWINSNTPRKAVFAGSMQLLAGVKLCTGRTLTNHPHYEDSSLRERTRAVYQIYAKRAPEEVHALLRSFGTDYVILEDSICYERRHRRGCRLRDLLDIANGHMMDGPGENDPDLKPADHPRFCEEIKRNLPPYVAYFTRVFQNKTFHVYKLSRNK
inactive: lapatinib -0.077 | pictilisib -0.268 | crizotinib -0.107 | tozasertib 0.057 | doramapimod -0.081 | bafetinib -0.113 | quisinostat -0.103 | [6] 0.034 | [7] 0.045
active: [8] -0.683

CLASP1 (UniProt Q7Z460)
Chain of UniProt Q7Z460 (Q7Z460 whole entry, looked up): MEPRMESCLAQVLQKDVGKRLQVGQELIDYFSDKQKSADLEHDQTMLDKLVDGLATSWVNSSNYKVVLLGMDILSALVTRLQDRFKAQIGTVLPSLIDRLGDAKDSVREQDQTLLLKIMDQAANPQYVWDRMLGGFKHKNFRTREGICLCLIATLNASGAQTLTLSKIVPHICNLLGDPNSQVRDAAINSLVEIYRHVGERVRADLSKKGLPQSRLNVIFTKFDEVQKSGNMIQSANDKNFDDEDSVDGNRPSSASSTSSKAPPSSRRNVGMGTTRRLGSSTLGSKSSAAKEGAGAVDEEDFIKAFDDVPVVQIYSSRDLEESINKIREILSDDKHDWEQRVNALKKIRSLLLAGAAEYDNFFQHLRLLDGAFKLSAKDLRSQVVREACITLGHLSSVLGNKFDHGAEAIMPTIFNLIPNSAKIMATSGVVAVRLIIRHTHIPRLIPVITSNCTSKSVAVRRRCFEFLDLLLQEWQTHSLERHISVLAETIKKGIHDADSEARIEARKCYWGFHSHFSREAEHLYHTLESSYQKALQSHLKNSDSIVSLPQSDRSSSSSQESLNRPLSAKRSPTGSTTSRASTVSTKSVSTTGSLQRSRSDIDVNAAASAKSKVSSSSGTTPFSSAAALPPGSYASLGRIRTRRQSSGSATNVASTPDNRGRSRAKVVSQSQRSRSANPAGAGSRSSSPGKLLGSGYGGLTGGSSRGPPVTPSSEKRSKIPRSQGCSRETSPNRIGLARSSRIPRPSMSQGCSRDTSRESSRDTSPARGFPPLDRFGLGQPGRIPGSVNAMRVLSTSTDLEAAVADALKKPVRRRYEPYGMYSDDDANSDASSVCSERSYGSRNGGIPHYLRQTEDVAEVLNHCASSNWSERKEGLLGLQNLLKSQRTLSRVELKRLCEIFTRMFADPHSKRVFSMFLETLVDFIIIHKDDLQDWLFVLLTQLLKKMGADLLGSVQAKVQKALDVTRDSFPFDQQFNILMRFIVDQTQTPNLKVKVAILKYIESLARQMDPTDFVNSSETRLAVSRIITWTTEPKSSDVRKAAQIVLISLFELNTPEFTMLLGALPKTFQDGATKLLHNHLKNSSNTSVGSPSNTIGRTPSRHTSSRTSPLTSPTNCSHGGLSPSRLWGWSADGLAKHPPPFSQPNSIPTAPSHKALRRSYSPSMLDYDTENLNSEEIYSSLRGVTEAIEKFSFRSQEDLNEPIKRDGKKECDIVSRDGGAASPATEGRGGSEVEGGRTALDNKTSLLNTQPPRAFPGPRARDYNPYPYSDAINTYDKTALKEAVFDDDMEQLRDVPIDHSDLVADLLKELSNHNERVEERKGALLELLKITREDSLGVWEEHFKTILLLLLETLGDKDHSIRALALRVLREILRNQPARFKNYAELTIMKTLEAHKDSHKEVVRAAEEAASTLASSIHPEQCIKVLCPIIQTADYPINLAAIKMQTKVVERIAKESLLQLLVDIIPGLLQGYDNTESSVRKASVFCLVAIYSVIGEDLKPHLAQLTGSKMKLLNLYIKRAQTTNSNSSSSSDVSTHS
inactive: lapatinib 0 | crizotinib -0.051 | [1] -0.09 | duvelisib -0.003 | gandotinib 0.188 | tozasertib 0.004 | doramapimod 0.03 | bafetinib -0.042 | [2] 0.185 | nilotinib -0.015 | [3] 0.021 | dasatinib -0.097 | [4] 0.013 | [5] 0.016 | quisinostat -0.085 | tipifarnib -0.051 | [6] -0.022 | [7] 0.012 | [8] -0.018

CHMP4A (UniProt H0YIN6)
inactive: lapatinib -0.078 | pictilisib -0.071 | crizotinib -0.211 | [1] -0.091 | duvelisib 0 | gandotinib 0.451 | doramapimod -0.059 | bafetinib -0.098 | [2] 0.325 | dasatinib 0.294 | [5] -0.06 | quisinostat -0.502 | [6] 0.041 | [7] 0.066

DIAPH1 (UniProt H9KV28)
inactive: lapatinib 0.003 | pictilisib 0.087 | crizotinib -0.047 | [1] -0.039 | gandotinib 0.199 | tozasertib 0.049 | doramapimod 0.099 | bafetinib -0.171 | [2] 0.158 | nilotinib -0.027 | [3] -0.122 | [4] 0.053 | quisinostat -0.093 | tipifarnib -0.051 | [6] -0.001 | [7] 0.05 | [8] 0.111

DONSON (UniProt Q9NYP3)
inactive: lapatinib -0.012 | pictilisib -0.019 | crizotinib -0.012 | [1] -0.32 | duvelisib 0.007 | gandotinib 0.196 | doramapimod 0.07 | bafetinib -0.033 | [2] -0.157 | nilotinib 0.035 | [3] 0.004 | dasatinib -0.031 | [4] 0.066 | [5] -0.035 | quisinostat -0.051 | tipifarnib -0.024 | [6] -0.003 | [7] -0.022 | [8] 0.082

CNTN4 (UniProt Q8IWV2)
Chain of UniProt Q8IWV2 (Q8IWV2 whole entry, looked up): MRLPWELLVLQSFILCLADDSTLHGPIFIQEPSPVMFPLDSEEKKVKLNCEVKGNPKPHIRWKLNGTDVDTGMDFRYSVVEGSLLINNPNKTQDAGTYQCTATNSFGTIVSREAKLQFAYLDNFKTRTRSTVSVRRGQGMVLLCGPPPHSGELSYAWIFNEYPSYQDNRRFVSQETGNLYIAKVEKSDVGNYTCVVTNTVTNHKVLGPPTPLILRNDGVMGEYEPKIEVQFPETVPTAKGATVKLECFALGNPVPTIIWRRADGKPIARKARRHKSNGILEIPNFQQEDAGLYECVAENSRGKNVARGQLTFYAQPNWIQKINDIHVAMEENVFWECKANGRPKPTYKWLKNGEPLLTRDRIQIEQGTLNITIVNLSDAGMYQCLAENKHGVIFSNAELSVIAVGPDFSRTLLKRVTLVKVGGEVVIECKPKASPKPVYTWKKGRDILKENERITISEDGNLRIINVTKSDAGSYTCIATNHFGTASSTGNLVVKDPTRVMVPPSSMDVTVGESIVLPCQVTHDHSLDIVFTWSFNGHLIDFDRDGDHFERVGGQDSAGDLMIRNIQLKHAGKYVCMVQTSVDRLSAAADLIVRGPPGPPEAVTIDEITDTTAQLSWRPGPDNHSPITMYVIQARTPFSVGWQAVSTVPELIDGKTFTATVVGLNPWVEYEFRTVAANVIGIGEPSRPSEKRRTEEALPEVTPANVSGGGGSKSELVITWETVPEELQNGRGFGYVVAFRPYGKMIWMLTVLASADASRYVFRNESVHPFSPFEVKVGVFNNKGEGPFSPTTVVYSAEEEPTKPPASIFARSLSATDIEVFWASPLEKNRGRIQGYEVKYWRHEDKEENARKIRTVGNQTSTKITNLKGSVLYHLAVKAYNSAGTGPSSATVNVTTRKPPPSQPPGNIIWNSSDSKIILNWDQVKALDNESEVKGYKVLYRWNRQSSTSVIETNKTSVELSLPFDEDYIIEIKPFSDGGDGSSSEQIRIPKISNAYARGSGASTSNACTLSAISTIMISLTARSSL
active: quisinostat -0.561
inactive: lapatinib -0.052 | pictilisib -0.066 | crizotinib -0.268 | [1] -0.432 | gandotinib 0.545 | tozasertib -0.182 | doramapimod -0.067 | bafetinib -0.145 | [2] 0.484 | nilotinib 0.127 | [3] -0.06 | [4] 0.306 | tipifarnib -0.006 | [6] 0.151 | [7] 0.072 | [8] -0.024

CNOT4 isoform 9 (UniProt O95628)
active: [1] -1.01
inactive: lapatinib -0.006 | pictilisib -0.014 | crizotinib 0.077 | duvelisib -0.009 | gandotinib 0.298 | tozasertib 0.04 | doramapimod -0.184 | bafetinib -0.031 | [2] 0.271 | dasatinib -0.062 | [5] -0.052 | quisinostat 0.17 | [6] -0.058 | [7] 0.081 | [8] -0.024

CLUH (UniProt O75153)
inactive: lapatinib -0.014 | crizotinib -0.057 | [1] -0.012 | duvelisib 0.147 | gandotinib 0.004 | tozasertib -0.005 | doramapimod -0.007 | bafetinib -0.044 | [2] 0.032 | nilotinib 0.009 | [3] 0.075 | dasatinib -0.025 | [4] -0.007 | [5] 0.002 | quisinostat -0.043 | tipifarnib 0.007 | [6] 0.039 | [7] -0.006 | [8] 0.004

CTPS1 (UniProt P17812)
inactive: lapatinib -0.007 | pictilisib -0.015 | crizotinib -0.044 | [1] 0.004 | duvelisib -0.003 | gandotinib -0.052 | tozasertib -0.004 | doramapimod 0.005 | bafetinib 0.078 | [2] 0.015 | nilotinib 0.009 | [3] -0.005 | dasatinib -0.058 | [4] 0.011 | [5] 0.026 | quisinostat -0.019 | tipifarnib -0.015 | [6] 0.028 | [7] 0.002 | [8] -0.004

DENND1B (UniProt Q6P3S1)
Chain of UniProt Q6P3S1 (Q6P3S1 whole entry, looked up): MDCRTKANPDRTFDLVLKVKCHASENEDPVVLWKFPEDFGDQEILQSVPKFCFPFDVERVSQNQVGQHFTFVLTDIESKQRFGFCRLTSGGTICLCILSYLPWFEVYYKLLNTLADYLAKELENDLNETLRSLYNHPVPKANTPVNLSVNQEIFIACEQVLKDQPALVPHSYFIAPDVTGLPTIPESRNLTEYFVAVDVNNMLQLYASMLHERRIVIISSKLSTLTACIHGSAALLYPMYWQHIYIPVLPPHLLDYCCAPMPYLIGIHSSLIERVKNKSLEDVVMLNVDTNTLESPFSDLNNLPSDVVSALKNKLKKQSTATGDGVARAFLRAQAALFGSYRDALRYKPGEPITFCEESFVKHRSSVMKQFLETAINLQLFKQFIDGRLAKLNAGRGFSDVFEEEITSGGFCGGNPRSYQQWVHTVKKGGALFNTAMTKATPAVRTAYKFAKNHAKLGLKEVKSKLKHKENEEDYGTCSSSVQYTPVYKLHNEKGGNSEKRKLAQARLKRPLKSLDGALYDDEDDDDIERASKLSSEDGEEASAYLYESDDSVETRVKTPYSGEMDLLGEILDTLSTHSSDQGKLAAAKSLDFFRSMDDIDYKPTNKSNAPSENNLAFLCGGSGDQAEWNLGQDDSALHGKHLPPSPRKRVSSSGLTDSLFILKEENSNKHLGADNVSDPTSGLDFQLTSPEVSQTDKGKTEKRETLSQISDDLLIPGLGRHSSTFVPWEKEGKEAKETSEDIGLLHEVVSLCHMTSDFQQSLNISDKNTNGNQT
inactive: lapatinib 0.1 | pictilisib 0.096 | crizotinib -0.019 | [1] 0.003 | duvelisib -0.08 | gandotinib -0.194 | doramapimod -0.072 | bafetinib 0.154 | [2] -0.03 | nilotinib 0.042 | [3] -0.073 | dasatinib 0.073 | [4] -0.05 | [5] -0.09 | quisinostat -0.16 | tipifarnib 0.017 | [6] 0.211 | [7] 0.2 | [8] 0.209
